# Data: the supplement of paper PMC8728848
# This excerpt belongs to a sample that is enriched for the strongest signals.
# How the values were obtained:
# Experiment in all cases: glycan array binding signal (z-score within array); higher = stronger binding
# Conditions in all cases: glycan notation: IUPAC condensed, linker removed
# [1] = molecular target: Fuc(a1-2)Gal(b1-4)GlcNAc(b1-3)Gal(b1-4)GlcNAc(b1-3)Gal(b1-4)GlcNAc
# In short: (§1)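 Negative Z-scores can be read as non-binding. The Z-score is calculated within each array and then averaged across arrays of one protein sequence at different concentrations or buffers and across linkers. Arrays, 3228 in all, were curated from the Consortium for Functional Glycomics database and kept only where the protein sequence was available.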
# [2] = molecular target: Fuc(a1-3)[Gal(b1-4)]GlcNAc(b1-4)Gal(b1-4)[Fuc(a1-3)]GlcNAc(b1-4)Gal(b1-4)[Fuc(a1-3)]GlcNAc
# In short: as §1
# [3] = molecular target: Gal(b1-4)GlcNAc(b1-3)[GlcNAc(b1-6)]Gal(b1-4)GlcNAc
# In short: as §1
# Gal3S(b1-3)GalNAc = molecular target: Gal3S(b1-3)GalNAc
# In short: as §1
# Gal3S4S(b1-4)GlcNAc = molecular target: Gal3S4S(b1-4)GlcNAc
# In short: as §1
# Gal3S6S(b1-4)GlcNAc6S = molecular target: Gal3S6S(b1-4)GlcNAc6S
# In short: as §1
# Gal6S(b1-4)Glc6S = molecular target: Gal6S(b1-4)Glc6S
# In short: as §1
# GalNAc(b1-3)Gal = molecular target: GalNAc(b1-3)Gal
# In short: as §1
# [4] = molecular target: GlcNAc(a1-6)Gal(b1-4)GlcNAc
# In short: as §1
# [5] = molecular target: GlcNAc(b1-2)Man(a1-3)[GlcNAc(b1-2)Man(a1-6)]Man(b1-4)GlcNAc(b1-4)GlcNAc
# In short: as §1
# [6] = molecular target: GlcNAc(b1-3)Gal(b1-3)GalNAc
# In short: as §1
# [7] = molecular target: GlcNAc(b1-4)GlcNAc(b1-4)GlcNAc(b1-4)GlcNAc(b1-4)GlcNAc
# In short: as §1
# [8] = molecular target: GlcNAc(b1-4)GlcNAc(b1-4)GlcNAc(b1-4)GlcNAc(b1-4)GlcNAc(b1-4)GlcNAc
# In short: as §1
# Man(a1-2)Man(a1-3)Man = molecular target: Man(a1-2)Man(a1-3)Man
# In short: as §1
# [9] = molecular target: Man(a1-3)[Man(a1-6)]Man(a1-6)[Man(a1-3)]Man(b1-4)GlcNAc(b1-4)GlcNAc
# In short: as §1
# Man(a1-6)Man = molecular target: Man(a1-6)Man
# In short: as §1
# Neu5Ac(a2-3)Gal(b1-4)Glc = molecular target: Neu5Ac(a2-3)Gal(b1-4)Glc
# In short: as §1
# [10] = molecular target: Neu5Ac(a2-3)Gal(b1-4)[Fuc(a1-3)]GlcNAc(b1-3)Gal
# In short: as §1
# [11] = molecular target: Neu5Ac(a2-6)Gal(b1-4)GlcNAc(b1-2)Man(a1-3)[GlcNAc(b1-2)Man(b1-4)GlcNAc(b1-2)Man(a1-6)]Man(b1-4)GlcNAc(b1-4)GlcNAc
# In short: as §1
# [12] = molecular target: Neu5Ac(a2-6)Gal(b1-4)GlcNAc(b1-2)Man(a1-3)[Neu5Ac(a2-6)Gal(b1-4)GlcNAc(b1-2)Man(a1-6)]Man(b1-4)GlcNAc(b1-4)GlcNAc
# In short: as §1
# [13] = molecular target: Neu5Gc(a2-3)Gal(b1-4)GlcNAc
# In short: as §1
binder,measurement,setting,value
MD-2 (Homo sapiens) (protein) MLPFLFFSTLFSSIFTEAQKQYWVCNSSDASISYTYCDKMQYPISINVNPCIELKGSKGLLHIFYIPRRDLKQLYFNLYITVNTMNLPKRKEVICRGSDDDYSFCRALKGETVNTTISFSFKGIKFSKGKYKCVVEAISGSPEEMLFCLEFVILHQPNSN,glycan array binding signal (z-score),[1],0.156
same,glycan array binding signal (z-score),[2],-0.473
same,glycan array binding signal (z-score),[3],-0.262
same,glycan array binding signal (z-score),Gal3S(b1-3)GalNAc,-0.242
same,glycan array binding signal (z-score),Gal3S4S(b1-4)GlcNAc,3.89
same,glycan array binding signal (z-score),Gal3S6S(b1-4)GlcNAc6S,6.6
same,glycan array binding signal (z-score),Gal6S(b1-4)Glc6S,6.38
same,glycan array binding signal (z-score),GalNAc(b1-3)Gal,-0.354
same,glycan array binding signal (z-score),[4],-0.163
same,glycan array binding signal (z-score),[5],-0.316
same,glycan array binding signal (z-score),[6],-0.326
same,glycan array binding signal (z-score),[7],4.23
same,glycan array binding signal (z-score),[8],5.59
same,glycan array binding signal (z-score),Man(a1-2)Man(a1-3)Man,-0.386
same,glycan array binding signal (z-score),[9],0.116
same,glycan array binding signal (z-score),Man(a1-6)Man,0.081
same,glycan array binding signal (z-score),Neu5Ac(a2-3)Gal(b1-4)Glc,-0.127
same,glycan array binding signal (z-score),[10],-0.504
same,glycan array binding signal (z-score),[11],-0.331
same,glycan array binding signal (z-score),[12],-0.321
same,glycan array binding signal (z-score),[13],-0.291
